Source: PubChem BioAssay (NCATS)
Records with an inconclusive call do not appear. A call without a number means that no potency is given here. Values without a mark were called inactive. The source made the active and inactive calls. Calls come from the whole dose curve; as a rule, active = well fitted activation curve with a large enough effect; inconclusive = small, poorly fitted or top-dose-only effect, or another doubt; inactive = no such curve, though single readings can be large or run the other way.

molecular target: Rap guanine nucleotide exchange factor 3 (Homo sapiens) (UniProt O95398); assay: Counterscreen qHTS for agonist of cAMP-regulated guanine nucleotide exchange factor 3 (EPAC1) (AID 1645889); conditions: EPAC1 Rap1B-BODIPY-GDP exchange, fluorescence; series mostly up to 154 µM; note: nearly all actives have a fitted effect of over 40% in size
Outline: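 Rap1B–BODIPY-GDP (250 nM) with 50 uM GDP; compounds pin-transferred to 9.74 nM–152 uM final (activator) or from 7.32 nM upwards (inhibitor). Fluorescence Ex/Em 480/540 nm read at 5 and 30 min, then after adding cAMP or buffer, at room temperature.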
Potency is the fitted concentration of half-maximal effect.

Row | SMILES | Potency | activation
1 | Cc1nn(CCc2nn[nH]n2)c2nc(-c3ccc(C4CCCCC4)cc3)cc(C(F)(F)F)c12 | inactive | 
2 | O=C(NS(=O)(=O)c1ccc2ccc(S(=O)(=O)NCCSc3ccccc3)cc2c1)c1cccc2ccccc12 | inactive | 
3 | CCOC(=O)C1CCCN(C(=O)C(C)(C)Oc2ccc(Cl)cc2)C1 (stereo not given) | inactive | 
4 | O=C(CNC(=O)c1sc2ccccc2c1Cl)Nc1ccccc1F |  | 2.6% [at 30.8 µM]
5 | CCOc1c(OC)cccc1C1CC(=O)Nc2cc3c(cc21)OCCO3 (stereo not given) | inactive | 
6 | Cc1ccc(S(=O)(=O)/N=C2\C=C(Nc3cccc(C(=O)O)c3)C(=O)c3ccccc32)c(C)c1 | inactive | 
7 | CS/C(N)=N/N=C/c1c(O)ccc2ccccc12 | inactive | 
8 | CC(=O)c1c(C(C)=O)c(C)n(-c2nc(-c3ccccc3)c(C)s2)c1C | inactive | 
9 | CC(C)CNC(=O)c1c(-c2ccccc2)c(-c2ccccc2)nn(C)c1=O | inactive | 
10 | O=C1CSC2(C(=O)N(Cc3cccc(C(F)(F)F)c3)c3ccccc32)N1c1ccc(F)c(F)c1 (stereo not given) | inactive | 
11 | O=[N+]([O-])c1ccc(Cc2ccccn2)c([N+](=O)[O-])c1 | inactive | 
12 | OCC[n+]1ccc(/C=C/c2c[nH]c3ccccc23)cc1 | 56.2 µM (active) | 
13 | COc1ccc(C2c3c(ncn(CCCO)c3=N)Oc3ccc4ccccc4c32)cc1 (stereo not given) |  | 22.2% [at 30.8 µM]
14 | CC1(C(=O)O)CCC2(C)CCC3(C)C(=CC(=O)C4C5(C)CCC(=O)C(C)(C)C5CCC43C)C2C1 (stereo not given) | inactive | 
15 | C[C@@H](c1ccccc1)N1Cc2ccccc2Oc2cc(Br)ccc2S1(=O)=O | inactive | 
